Results filed as inconclusive are left out. Activity calls are given as the source filed them. Unless noted, the call rests on the fitted dose curve; in most records, active means well fitted curve in the direction sought with a large enough effect in the repeat runs; inconclusive means weak or mixed curves; inactive means no such curve, though single readings can be large; an effect the other way counts as inactive or inconclusive.
Columns and labels:
[1] = qHTS assay to identify aromatase inhibitors - cell viability counter screen (AID 743084);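 further: cells stimulated with testosterone during compound exposure; nearly all actives have a fitted effect of over 55% in size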
[2] = target: Aryl hydrocarbon receptor (Homo sapiens) (UniProt P35869); assay: qHTS assay to identify small molecule that activate the aryl hydrocarbon receptor (AhR) signaling pathway (AID 743085); further: nearly all actives have a fitted effect of over 15% in size; further: potency means the concentration at half of the fitted maximal effect;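 on activation: HG2L7.5c1 human HepG2 liver cells with stably integrated DRE-driven firefly reporter; series mostly up to about 70 µM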
Chain of Aryl hydrocarbon receptor (Homo sapiens) (P35869 whole entry, looked up): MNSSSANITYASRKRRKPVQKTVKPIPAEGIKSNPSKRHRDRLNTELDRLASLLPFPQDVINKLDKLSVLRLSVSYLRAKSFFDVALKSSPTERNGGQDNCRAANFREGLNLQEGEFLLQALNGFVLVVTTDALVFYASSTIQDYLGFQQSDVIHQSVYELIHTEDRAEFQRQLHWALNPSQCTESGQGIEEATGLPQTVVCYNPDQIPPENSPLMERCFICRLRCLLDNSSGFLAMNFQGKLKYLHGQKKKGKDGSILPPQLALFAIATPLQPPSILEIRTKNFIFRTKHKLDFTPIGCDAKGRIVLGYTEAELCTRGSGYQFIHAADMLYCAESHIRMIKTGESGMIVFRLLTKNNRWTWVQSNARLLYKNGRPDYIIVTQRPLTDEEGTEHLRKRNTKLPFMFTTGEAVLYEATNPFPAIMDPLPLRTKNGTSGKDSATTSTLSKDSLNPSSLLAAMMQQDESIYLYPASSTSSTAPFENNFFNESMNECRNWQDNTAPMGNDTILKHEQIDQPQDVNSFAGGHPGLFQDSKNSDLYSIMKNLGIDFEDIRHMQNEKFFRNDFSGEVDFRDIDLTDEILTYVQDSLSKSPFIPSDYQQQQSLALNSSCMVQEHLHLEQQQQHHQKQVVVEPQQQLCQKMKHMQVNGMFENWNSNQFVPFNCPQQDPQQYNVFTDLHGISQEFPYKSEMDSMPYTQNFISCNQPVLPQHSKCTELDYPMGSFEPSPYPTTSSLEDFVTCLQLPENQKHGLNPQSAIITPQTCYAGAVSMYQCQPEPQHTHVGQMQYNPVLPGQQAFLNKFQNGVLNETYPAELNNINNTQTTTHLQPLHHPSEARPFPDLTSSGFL
Outline: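 Compounds were tested in HepG2 hepatocellular carcinoma cells harbouring a stably integrated luciferase gene under control of 20 DREs. Increased reporter signal after 24 h treatment at 37C was taken as AhR activation.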

[3] = qHTS assay to identify small molecule that activate the aryl hydrocarbon receptor (AhR) signaling pathway - cell viability counter screen (AID 743086);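 further: HepG2 liver cells carrying the AhR DRE luciferase reporter; series mostly up to about 70 µM; nearly all actives have a fitted effect of over 45% in size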
Outline: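 HepG2-AhR-luc (HG2L7.5c1) cells, 4000/well, treated 24 h at 37 C with compound; viability measured as CellTiter-Fluor fluorescence after 30 min in the same wells as the luciferase read.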

[4] = target: Peroxisome proliferator-activated receptor gamma (Homo sapiens) (UniProt P37231); assay: qHTS assay to identify small molecule agonists of the peroxisome proliferator-activated receptor gamma (PPARg) signaling pathway (AID 743094; active means well fitted activation curve with a large enough effect in the signal ratio in the repeat runs, not every such curve was filed as active; the % refers to the signal ratio)
Chain of Peroxisome proliferator-activated receptor gamma (Homo sapiens) (P37231 whole entry, looked up): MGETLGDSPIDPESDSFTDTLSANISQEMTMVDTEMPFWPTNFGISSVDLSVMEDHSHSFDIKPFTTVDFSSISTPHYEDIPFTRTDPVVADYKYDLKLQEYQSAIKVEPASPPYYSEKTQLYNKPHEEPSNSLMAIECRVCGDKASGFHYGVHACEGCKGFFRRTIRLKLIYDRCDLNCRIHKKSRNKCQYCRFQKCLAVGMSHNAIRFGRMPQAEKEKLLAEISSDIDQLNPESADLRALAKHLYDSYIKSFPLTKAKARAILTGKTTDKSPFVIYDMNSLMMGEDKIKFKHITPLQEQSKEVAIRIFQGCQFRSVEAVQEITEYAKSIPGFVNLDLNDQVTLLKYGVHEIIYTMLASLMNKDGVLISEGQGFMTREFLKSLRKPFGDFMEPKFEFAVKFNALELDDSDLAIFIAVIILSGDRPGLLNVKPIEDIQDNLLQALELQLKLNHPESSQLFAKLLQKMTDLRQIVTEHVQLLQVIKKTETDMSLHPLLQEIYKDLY
Outline: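 Stably transfected HEK293H cells (GeneBLAzer PPARg UAS-bla) were incubated with test substances for 17 h at 37C after a 5 h pre-incubation; beta-lactamase activity was then detected by FRET substrate fluorescence.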

[5] = target: Peroxisome proliferator-activated receptor gamma (Homo sapiens) (UniProt P37231); assay: qHTS assay to identify small molecule antagonists of the peroxisome proliferator-activated receptor gamma (PPARg) signaling pathway (AID 743191; calls by dose curve; further: series mostly up to about 63 µM; nearly all actives have a fitted effect of over 30% in size)
Outline: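 GeneBLAzer PPARg UAS-bla HEK293H cells, 5 h post-plating, exposed to compounds 17 h at 37C. LiveBLAzer B/G FRET substrate added for 1 h at room temperature; beta-lactamase reporter read by fluorescence intensity.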

[6] = qHTS assay to identify small molecule antagonists of the peroxisome proliferator-activated receptor gamma (PPARg) signaling pathway - cell viability counter screen (AID 743194); conditions: Potency: co-treated with 50 nM rosiglitazone; further: nearly all actives have a fitted effect of over 55% in size
Outline: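 Cytotoxicity counter screen in PPARg-bla HEK293H cells, same wells as reporter assay. Compounds plus 50 nM rosiglitazone (final) for 17 h at 37 C, then viability read by CellTiter-Glo luminescence.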

[7] = qHTS assay for small molecule agonists of the antioxidant response element (ARE) signaling pathway (AID 743202; active means well fitted activation curve with a large enough effect in the signal ratio in the repeat runs, not every such curve was filed as active; the % refers to the signal ratio)
Outline: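 Agonist mode reporter screen: HepG2 cells with ARE-controlled beta-lactamase are incubated with test compounds for 16 h at 37 C, and beta-lactamase activity is measured as fluorescence of cleaved B/G FRET substrate.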

[8] = qHTS assay for small molecule agonists of the antioxidant response element (ARE) signaling pathway - cell viability counter screen (AID 743203; calls by dose curve; further: nearly all actives have a fitted effect of over 55% in size)
Outline: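 Cells (ARE-bla HepG2, 2,000/well) receive DMSO-dissolved compounds after a 5 hrs rest. Plates incubate 16 hrs at 37C/5% CO2. CellTiter-Glo luminescence is then recorded after 30 min at room temperature.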

[9] = qHTS assay for small molecule activators of the heat shock response signaling pathway - cell viability counter screen (AID 743209); further: nearly all actives have a fitted effect of over 50% in size
Outline: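 Quantitative HTS format, Tox21 10K library. HeLa cells carrying an HSE-driven beta-lactamase reporter were treated 5 h at 37 C, then assessed for viability by CellTiter-Glo luminescence.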

[10] = qHTS assay to identify small molecule agonists of the peroxisome proliferator-activated receptor delta (PPARd) signaling pathway - cell viability counter screen (AID 743211); further: nearly all actives have a fitted effect of over 55% in size
Outline: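 Counter screen for cytotoxicity run in parallel with the PPARd reporter screen. Beta-lactamase reporter HEK293H cells exposed to compounds 17 h; ATP-based CellTiter-Glo luminescence quantified viability.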

[11] = qHTS assay to identify small molecule antagonists of the peroxisome proliferator-activated receptor delta (PPARd) signaling pathway - cell viability counter screen (AID 743213); further: nearly all actives have a fitted effect of over 50% in size
Outline: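 HEK293H cells with the PPARd UAS-bla reporter, co-treated 17 h at 37 C with compounds and L165041 (300 nM final), were lysed with CellTiter-Glo. Luminescence indicated viable cell content.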

[12] = qHTS assay to identify small molecule agonists of the farnesoid-X-receptor (FXR) signaling pathway - cell viability counter screen (AID 743218); further: nearly all actives have a fitted effect of over 45% in size
Outline: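 In GeneBLAzer FXR-UAS-bla HEK 293T cells, compounds act for 16 h at 37 C. Cell viability is then scored in the reporter wells by CellTiter-Glo, 30 min at RT, luminescence.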

[13] = qHTS assay to identify small molecule antagonists of the farnesoid-X-receptor (FXR) signaling pathway - cell viability counter screen (AID 743221; active means well fitted cell-killing curve with a large enough effect in the repeat runs, not every such curve was filed as active; further: nearly all actives have a fitted effect of over 50% in size)
Outline: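 Multiplexed counter screen: viability of FXR-bla HEK 293T cells under agonist stimulation by chenodeoxycholic acid (50 uM, final) and test compound for 16 h at 37 C, measured by CellTiter-Glo luminescence in the reporter wells.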

[14] = target: Vitamin D3 receptor (Homo sapiens) (UniProt P11473); assay: qHTS assay to identify small molecule agonists of the vitamin D receptor (VDR) signaling pathway (AID 743222; calls by dose curve)
Chain of Vitamin D3 receptor (Homo sapiens) (P11473 whole entry, looked up): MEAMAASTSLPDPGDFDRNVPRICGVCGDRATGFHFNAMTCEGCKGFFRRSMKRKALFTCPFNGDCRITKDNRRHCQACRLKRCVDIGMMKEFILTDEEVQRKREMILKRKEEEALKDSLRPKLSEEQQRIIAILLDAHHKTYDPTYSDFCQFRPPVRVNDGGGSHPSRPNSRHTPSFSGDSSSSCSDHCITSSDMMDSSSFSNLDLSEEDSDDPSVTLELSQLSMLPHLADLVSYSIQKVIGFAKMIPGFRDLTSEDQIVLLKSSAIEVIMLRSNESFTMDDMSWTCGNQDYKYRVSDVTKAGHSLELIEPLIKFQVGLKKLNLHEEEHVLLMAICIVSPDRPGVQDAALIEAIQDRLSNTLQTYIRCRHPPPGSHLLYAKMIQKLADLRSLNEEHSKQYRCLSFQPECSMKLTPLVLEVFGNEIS
Outline: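 Agonist activity measured in VDR-bla reporter cells. Exposure 16 h, 37C, 5% CO2; detection by B/G FRET substrate, 2 h RT.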

[15] = target: Vitamin D3 receptor (Homo sapiens) (UniProt P11473); assay: qHTS assay to identify small molecule antagonists of the vitamin D receptor (VDR) signaling pathway (AID 743223; active means well fitted inhibition curve with a large enough effect in the signal ratio in the repeat runs, not every such curve was filed as active; the % refers to the signal ratio)
Outline: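 Cells carrying a VDR-driven beta-lactamase reporter (VDR-bla) were co-treated with compound and 3 nM final 1alpha,25-dihydroxyvitamin D3 for 16 h at 37C; reporter activity was measured as FRET substrate fluorescence after 2 h at room temperature.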

[16] = qHTS assay for small molecule activators of the heat shock response signaling pathway (AID 743210; active means well fitted activation curve with a large enough effect in the signal ratio in the repeat runs, with a control signal flat, not every such curve was filed as active; the % refers to the signal ratio;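 further: HeLa cells with beta-lactamase reporter driven by heat shock elements; series mostly up to about 63 µM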)
Outline: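 Quantitative high-throughput format using an engineered HeLa line in which heat shock response elements drive beta-lactamase; after 5 h with compound, cells received a B/G FRET substrate and fluorescence was read.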

[17] = target: Peroxisome proliferator-activated receptor delta (Homo sapiens) (UniProt Q03181); assay: qHTS assay to identify small molecule agonists of the peroxisome proliferator-activated receptor delta (PPARd) signaling pathway (AID 743212; calls by dose curve)
Chain of Peroxisome proliferator-activated receptor delta (Homo sapiens) (Q03181 whole entry, looked up): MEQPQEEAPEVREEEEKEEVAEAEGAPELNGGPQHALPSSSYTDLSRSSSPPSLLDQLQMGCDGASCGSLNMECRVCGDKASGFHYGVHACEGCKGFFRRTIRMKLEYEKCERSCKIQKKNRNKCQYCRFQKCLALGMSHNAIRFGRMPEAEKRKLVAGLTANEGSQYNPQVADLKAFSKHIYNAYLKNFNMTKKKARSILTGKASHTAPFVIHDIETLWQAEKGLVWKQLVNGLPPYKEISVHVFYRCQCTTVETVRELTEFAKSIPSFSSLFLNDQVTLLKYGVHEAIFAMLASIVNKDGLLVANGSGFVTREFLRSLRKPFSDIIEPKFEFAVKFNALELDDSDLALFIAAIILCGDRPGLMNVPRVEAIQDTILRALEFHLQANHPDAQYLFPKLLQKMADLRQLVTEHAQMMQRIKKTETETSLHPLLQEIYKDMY
Outline: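 Quantitative high-throughput agonist screen in a HEK293H beta-lactamase reporter line under UAS control. Compounds in DMSO, at 37 C. Fluorescence read after 2 h with FRET substrate at room temperature.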

[18] = target: Peroxisome proliferator-activated receptor delta (Homo sapiens) (UniProt Q03181); assay: qHTS assay to identify small molecule antagonists of the peroxisome proliferator-activated receptor delta (PPARd) signaling pathway (AID 743215; active means well fitted inhibition curve with a large enough effect in the signal ratio in the repeat runs, not every such curve was filed as active; the % refers to the signal ratio;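 further: cells stimulated with agonist L165041 at 300 nM final during compound exposure; series mostly up to about 62 µM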)
Outline: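 Antagonist-mode beta-lactamase reporter screen: HEK293H cells with UAS-bla under PPARd control, stimulated by 300 nM L165041 (final) alongside test compound for 17 h at 37 C, then FRET fluorescence after 2 h substrate incubation.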

[19] = target: Bile acid receptor (Homo sapiens) (UniProt Q96RI1); assay: qHTS assay to identify small molecule antagonists of the farnesoid-X-receptor (FXR) signaling pathway (AID 743217; active means well fitted inhibition curve with a large enough effect in the signal ratio in the repeat runs, not every such curve was filed as active; the % refers to the signal ratio)
Chain of Bile acid receptor (Homo sapiens) (Q96RI1 whole entry, looked up): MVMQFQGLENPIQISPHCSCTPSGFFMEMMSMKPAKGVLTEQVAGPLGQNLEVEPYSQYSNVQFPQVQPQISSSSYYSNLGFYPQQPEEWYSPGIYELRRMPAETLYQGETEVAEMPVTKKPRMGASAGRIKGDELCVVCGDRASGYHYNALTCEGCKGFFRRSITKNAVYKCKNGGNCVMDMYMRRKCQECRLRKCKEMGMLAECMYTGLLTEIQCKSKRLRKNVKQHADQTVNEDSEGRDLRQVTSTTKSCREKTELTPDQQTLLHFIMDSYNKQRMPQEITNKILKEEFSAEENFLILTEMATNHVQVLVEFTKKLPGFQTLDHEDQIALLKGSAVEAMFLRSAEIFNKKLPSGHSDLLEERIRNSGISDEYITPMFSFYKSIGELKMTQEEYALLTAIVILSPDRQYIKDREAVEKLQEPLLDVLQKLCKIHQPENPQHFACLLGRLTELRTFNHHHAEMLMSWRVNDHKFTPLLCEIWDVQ
Outline: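 Beta-lactamase reporter under UAS control in HEK 293T cells; compound exposure 16 h at 37 °C in the presence of chenodeoxycholic acid (50 uM final); signal from B/G FRET substrate after 2 h at room temperature.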

[20] = target: Bile acid receptor (Homo sapiens) (UniProt Q96RI1); assay: qHTS assay to identify small molecule agonists of the farnesoid-X-receptor (FXR) signaling pathway (AID 743220; active means well fitted activation curve with a large enough effect in the signal ratio in the repeat runs, not every such curve was filed as active; the % refers to the signal ratio)
Outline: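 Beta-lactamase reporter under UAS control in GeneBLAzer FXR HEK 293T cells (5000/well) measured with LiveBLAzer FRET substrate after 2 h at room temperature. Compound exposure lasted 16 h at 37C.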
On the % scale 0 is the no-effect control and ±100 the full control effect.

S=C=S
inactive: Potency [1] | Potency [2] | Potency [3] | outcome [4] | Potency [5] | Potency [6] | Potency [7] | Potency [8] | Potency [9] | Potency [10] | Potency [11] | Potency [12] | Potency [13] | outcome [14] | outcome [15]

CN(CCO)CCO
inactive: Potency [1] | Potency [2] | Potency [3] | outcome [4] | Potency [5] | Potency [6] | Potency [8] | Potency [9] | Potency [16] | Potency [10] | outcome [17] | Potency [18] | outcome [19] | outcome [20] | Potency [13] | outcome [14] | outcome [15]

C[C@@H](N)[C@@H](O)c1ccccc1
inactive: Potency [1] | Potency [2] | Potency [3] | outcome [4] | Potency [5] | Potency [6] | Potency [7] | Potency [8] | Potency [9] | Potency [10] | outcome [17] | Potency [12] | Potency [13]

COc1ccc2c(C(=O)c3ccc(Cl)cc3)c(C)n(CC(=O)O)c2c1
active: Potency [2] 33.5 µM
inactive: Potency [1] | Potency [3] | outcome [4] | Potency [5] | Potency [7] | Potency [8] | Potency [9] | Potency [16] | outcome [17] | Potency [11] | Potency [18] | outcome [19] | outcome [20] | Potency [13]

COC(=O)[C@@H](N)CCCN/C(N)=N/[N+](=O)[O-]
inactive: Potency [1] | Potency [2] | Potency [3] | outcome [4] | Potency [5] | Potency [6] | Potency [8] | Potency [9] | Potency [16] | Potency [10] | outcome [17] | Potency [11] | Potency [18] | outcome [19] | outcome [20] | Potency [13]

Clc1cc2c(cc1Cl)Oc1cc(Cl)c(Cl)cc1O2
active: Potency [2] 0.0011 µM
inactive: activity change, negative = cytotoxicity [1] 1.38% [at 0.342 µM] | viability change, negative = cytotoxic [3] -4.26% [at 0.341 µM] | activation [4] -9.85% [at 0.285 µM] | ratio activity, negative = inhibition [5] -3.27% [at 0.275 µM] | activity change, negative = cytotoxicity [6] 15.5% [at 0.275 µM, co-treated with 50 nM rosiglitazone] | viability change, negative = cytotoxic [8] -8.47% [at 0.338 µM] | activity change, negative = cytotoxicity [9] -11.9% [at 0.275 µM] | activation [16] -0.0962% [at 0.275 µM] | activity change, negative = cytotoxicity [10] -2.8% [at 0.275 µM] | activation [17] 7.23% [at 0.275 µM] | ratio activity, negative = inhibition [18] -14.9% [at 0.278 µM] | activity change, negative = inhibition [19] -0.544% [at 0.275 µM] | viability change, negative = cytotoxic [12] -3.37% [at 0.275 µM] | activity change, negative = cytotoxicity [13] -5.6% [at 0.275 µM] | activation [14] 3.98% [at 0.275 µM] | activity change, negative = inhibition [15] -1.31% [at 0.281 µM]

CCOC1Oc2ccc(OS(C)(=O)=O)cc2C1(C)C (stereo not drawn)
inactive: Potency [1] | Potency [2] | Potency [3] | outcome [4] | Potency [5] | Potency [6] | Potency [9] | Potency [10] | outcome [17] | Potency [18] | Potency [12] | Potency [13] | outcome [14]

CC[C@H](N)c1ccccc1
inactive: Potency [1] | Potency [2] | Potency [3] | outcome [4] | Potency [5] | Potency [6] | Potency [7] | Potency [8] | Potency [9] | Potency [16] | Potency [11] | Potency [12] | Potency [13] | outcome [14] | outcome [15]

COc1ccc(CN2CCNCC2)c(OC)c1OC
inactive: Potency [1] | Potency [2] | Potency [3] | outcome [4] | Potency [5] | Potency [6] | Potency [7] | Potency [8] | Potency [9] | Potency [10] | outcome [17] | Potency [11] | Potency [18] | outcome [19] | Potency [12] | outcome [20] | Potency [13]

Source: PubChem BioAssay (Tox21)
